High-throughput results from PubChem.
Most compounds without a hit are left out; they make up all but 3.6% or so of the library.
KKLEB cytotox: counter-screen for CF NF-kB inhibitors: cytotoxicity; KKLEB CF airway cells viability, ATPlite luminescence, overnight; stronger effect = lower value; cells stimulated with P. aeruginosa culture filtrate; activity change (cytotoxicity), % at 5 µM; 0.36% of 360,000 active; AID 602141;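 active = corrected activity change at or below -50% at 5 µM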
LGR2 inh: inhibitors of bursicon-induced Drosophila LGR2 receptor cAMP signaling. AID 720647. 0.35% of 380,000 active. HEK293 LGR2, CRE-luciferase, bursicon-stimulated, 4 h. inhibition, % at 9.99 µM;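 active = drop in luminescence signal, shown as inhibition above about 50% in the replicate tests, limit read from the data, passing the limit was not always enough; inconclusive = probably only some replicates passing the limit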;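 note: agonist challenge used bursicon conditioned medium at about half maximal strength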
Peg3 prom inh: reduces Peg3 promoter-driven luciferase expression in HeLa | 1.7% of 360,000 active | AID 588405 | inhibition, % at 20 µM | HeLa PEG-Prom luciferase reporter, luminescence, overnight;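 active = inhibition of at least 50% at 20 µM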
CF NFkB block: cystic fibrosis NF-kB activation inhibition; KKLEB NF-kB-GFP reporter, PAF-induced, GFP fluorescence overnight; inhibition, % at 5 µM; 0.86% of 360,000 active; AID 588850;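 active = at least 50% inhibition at 5 µM, scaled per plate between neutral and stimulator controls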;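 note: PAF is a Pseudomonas aeruginosa culture filtrate used as stimulus; plate controls were PAF-stimulated DMSO wells for no effect and unstimulated DMSO wells for full effect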
Mdm2-MdmX inh: inhibitors of human Mdm2/MdmX interaction; inhibition, % at 8 µM; SaOS-2 split-luciferase Mdm2/MdmX complementation, luminescence; AID 485346; 3% of 330,000 active;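 active = inhibition of at least 50% at 8 µM in the primary screen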
Target sequence (O15151 whole entry, looked up): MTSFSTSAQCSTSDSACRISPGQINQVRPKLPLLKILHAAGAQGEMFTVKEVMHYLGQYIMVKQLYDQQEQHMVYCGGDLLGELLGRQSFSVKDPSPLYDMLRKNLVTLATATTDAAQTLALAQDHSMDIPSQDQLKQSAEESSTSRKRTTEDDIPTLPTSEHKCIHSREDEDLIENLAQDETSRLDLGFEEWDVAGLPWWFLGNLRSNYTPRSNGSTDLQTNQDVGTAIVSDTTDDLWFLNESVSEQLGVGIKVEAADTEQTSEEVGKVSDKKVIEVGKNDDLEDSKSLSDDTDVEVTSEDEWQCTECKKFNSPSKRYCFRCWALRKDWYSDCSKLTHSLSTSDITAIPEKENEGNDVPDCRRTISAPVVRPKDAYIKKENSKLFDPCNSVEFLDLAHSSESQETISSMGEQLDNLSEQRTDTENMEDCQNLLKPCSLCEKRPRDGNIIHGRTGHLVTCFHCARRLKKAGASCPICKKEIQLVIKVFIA
Target sequence (Q00987 whole entry, looked up): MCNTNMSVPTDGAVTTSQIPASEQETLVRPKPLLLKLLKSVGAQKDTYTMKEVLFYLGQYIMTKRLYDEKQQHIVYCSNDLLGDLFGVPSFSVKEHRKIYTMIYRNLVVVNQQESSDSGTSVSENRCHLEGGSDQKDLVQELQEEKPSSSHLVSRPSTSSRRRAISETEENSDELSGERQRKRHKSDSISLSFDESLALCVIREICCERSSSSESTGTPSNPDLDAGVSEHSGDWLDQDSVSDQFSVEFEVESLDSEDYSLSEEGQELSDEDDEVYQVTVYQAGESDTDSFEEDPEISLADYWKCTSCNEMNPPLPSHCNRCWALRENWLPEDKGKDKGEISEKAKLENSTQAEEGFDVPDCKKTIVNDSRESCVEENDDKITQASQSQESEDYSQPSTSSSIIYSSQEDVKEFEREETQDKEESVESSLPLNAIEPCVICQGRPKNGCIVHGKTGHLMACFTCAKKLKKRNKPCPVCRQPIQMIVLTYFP
HSP90 inh: blocks HSP90-mediated luciferase refolding in reticulocyte lysate; inhibition, % at 5.6 µM; 0.91% of 290,000 active; Rabbit reticulocyte lysate, luciferase refolding luminescence, 3 h; AID 1789;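 active = inhibition above the screen-wide mean plus 3 SD, computed separately per campaign, cut at about 16% in these data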;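 note: 0% = DMSO wells and 100% = 60 µM geldanamycin wells; inhibitors lower the luminescence because luciferase stays unfolded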
Starred values were filed as active, the others as inactive; ! = a repeat was not active.

Results for O=C(Nc1ccc(N2CCOCC2)c(Cl)c1)c1ccc([N+](=O)[O-])o1 ?
KKLEB cytotox: -21; LGR2 inh: -64; Peg3 prom inh: 106*; CF NFkB block: 74*; HSP90 inh: 0

How did CCN(CC)CCn1c(=S)[nH]c2cc(Cl)ccc2c1=O do in these assays?
KKLEB cytotox: -12; LGR2 inh: -12; Peg3 prom inh: 7; CF NFkB block: -11; Mdm2-MdmX inh: 13; HSP90 inh: 1

How did Cc1ccc(-c2nc3ccccc3[nH]2)cc1NC(=O)c1sc2cc(Cl)ccc2c1Cl do in these assays?
KKLEB cytotox: 2; LGR2 inh: -7; Peg3 prom inh: 83*; CF NFkB block: -19; Mdm2-MdmX inh: 46; HSP90 inh: 1

What do the screens show for `COc1ccccc1CCn1cnc(-c2ccccc2)c1CC(C)C`?
LGR2 inh: 52*

How did COc1ccc(Cl)cc1Nc1nc(N)c2ccccc2n1 do in these assays?
KKLEB cytotox: 6; LGR2 inh: -20; Peg3 prom inh: -85; CF NFkB block: -14; Mdm2-MdmX inh: -70; HSP90 inh: -4

Results for Cc1ccc(NC(=O)CSc2nnnn2-c2ccc3c(c2)OCO3)cc1C ?
KKLEB cytotox: -54*; Peg3 prom inh: 33; CF NFkB block: 65*; Mdm2-MdmX inh: 49; HSP90 inh: 2

What do the screens show for `CC(=O)OC1CC(C)N(C(=O)c2ccccc2)c2ccc(C)cc21` (configuration not stated)?
KKLEB cytotox: 1; LGR2 inh: -5; Peg3 prom inh: 19; CF NFkB block: -7; Mdm2-MdmX inh: -36; HSP90 inh: 1

What do the screens show for `CC(=NNC(=S)SCc1ccccc1)c1ccccn1`?
KKLEB cytotox: 10; LGR2 inh: 14; Peg3 prom inh: 94*; CF NFkB block: 29

Results for COc1cc(OC)c(OC)cc1/C=C1\CC(C)C/C(=C\c2cc(OC)c(OC)cc2OC)C1=O (configuration not stated) ?
KKLEB cytotox: 9; LGR2 inh: 16; Peg3 prom inh: 58*; CF NFkB block: 22; HSP90 inh: -3

What do the screens show for `O=C(O)c1ccc(N2C(=O)/C(=C/C=C/c3ccccc3)SC2=S)cc1`?
KKLEB cytotox: 2; LGR2 inh: 0; Peg3 prom inh: -13; CF NFkB block: 4; Mdm2-MdmX inh: 19; HSP90 inh: 5

What do the screens show for `COC(=O)C[C@@H]1CC[C@@H]2[C@@H](COc3ccc(NC(=O)c4cc(F)cc(F)c4)cc3C(=O)N2C)O1`?
LGR2 inh: 16

How did CCc1nnc(N/N=C/c2cc(Br)c(O)cc2O)n1N do in these assays?
KKLEB cytotox: 9; LGR2 inh: 7; Peg3 prom inh: -4; CF NFkB block: -2; Mdm2-MdmX inh: -5; HSP90 inh: 7

Results for C[C@H](CO)N1C[C@H](C)[C@H](CN(C)C(=O)Nc2ccc(F)cc2)OCCCC[C@H](C)Oc2ccc(NC(=O)NC3CCCCC3)cc2C1=O ?
LGR2 inh: 72*

Results for CC(C)c1ccc2c(c1)CC[C@H]1[C@](C)(CN)CCC[C@]21C ?
KKLEB cytotox: -17; LGR2 inh: -4; Peg3 prom inh: 90*!; CF NFkB block: 21

Results for N#C[C@H]1[C@@H](c2ccc(C#Cc3cccc(F)c3)cc2)[C@H](CO)N1C(=O)C1CCC1 ?
LGR2 inh: 3

Results for COC1=C(OC)C(=O)C(Sc2ccc3ccccc3c2)=CC1=O ?
KKLEB cytotox: 4; LGR2 inh: -17; Peg3 prom inh: 64*; CF NFkB block: -13

Results for CC(=O)OCC(=O)[C@@]1(O)[C@H](C)C[C@H]2[C@@H]3CCC4=CC(=O)C=C[C@]4(C)[C@@]3(F)[C@@H](O)C[C@@]21C ?
KKLEB cytotox: 9; LGR2 inh: -18; Peg3 prom inh: -10; CF NFkB block: 69*; Mdm2-MdmX inh: 8; HSP90 inh: 2

How did CC(C)NC(=O)Nc1ccc2c(c1)C(=O)N(C)[C@@H]1CC[C@H](CC(=O)NC3CCCCC3)O[C@H]1CO2 do in these assays?
LGR2 inh: 1

What do the screens show for `Cc1noc2ncc(C(=O)c3cc(F)ccc3O)cc12`?
KKLEB cytotox: 1; LGR2 inh: -4; Peg3 prom inh: 2; CF NFkB block: 8; Mdm2-MdmX inh: -16; HSP90 inh: 0

How did Cc1nn(Cc2c(F)cccc2Cl)c(C)c1NC(=O)C1CC1 do in these assays?
KKLEB cytotox: 1; LGR2 inh: -14; Peg3 prom inh: -2; CF NFkB block: 5; Mdm2-MdmX inh: -5; HSP90 inh: -2

How did COc1ccc2c(C)cc(SCC(=O)Nc3ccc(Cl)cn3)nc2c1 do in these assays?
KKLEB cytotox: -52*; LGR2 inh: -5; Peg3 prom inh: 25; CF NFkB block: 52*; HSP90 inh: -1

What do the screens show for `O=C(C[C@@H]1C=C[C@@H](NC(=O)c2cccc(F)c2)[C@H](CO)O1)Nc1nccs1`?
LGR2 inh: 12

How did O=C([C@H]1[C@H](CO)[C@H]2Cn3c(ccc(C4=CCCC4)c3=O)[C@@H]1N2)N1CCCCC1 do in these assays?
LGR2 inh: 0

How did C[C@@H]1CN([C@H](C)CO)C(=O)c2cccc(NC(=O)C3CCOCC3)c2O[C@@H]1CN(C)C(=O)Nc1ccc2c(c1)OCO2 do in these assays?
LGR2 inh: 14

Results for O=C(CSC1=NS(=O)(=O)c2ccccc21)Nc1ccccc1 ?
KKLEB cytotox: 3; LGR2 inh: -18; Peg3 prom inh: 71*; CF NFkB block: 12; Mdm2-MdmX inh: 16; HSP90 inh: -5

How did COc1ccc2c3c(n(C)c2c1)[C@@H](CO)N(C(=O)C1CCOCC1)CC31CN(C)C1 do in these assays?
LGR2 inh: -17

What do the screens show for `C[C@@H]1CN([C@H](C)CO)C(=O)c2cc(NC(=O)CCN3CCOCC3)ccc2O[C@@H]1CN(C)S(=O)(=O)c1ccc(F)cc1`?
LGR2 inh: 6

Results for C[C@H]1CN([C@@H](C)CO)C(=O)c2cc(NS(=O)(=O)c3cccs3)ccc2O[C@H]1CN(C)C(=O)Nc1ccc2c(c1)OCO2 ?
LGR2 inh: 5

How did O=C(CCC(=O)Nc1ccc(Cl)cc1Cl)N/N=C/c1ccc([N+](=O)[O-])o1 do in these assays?
KKLEB cytotox: 8; LGR2 inh: -8; Peg3 prom inh: 57*; CF NFkB block: -14; Mdm2-MdmX inh: 8; HSP90 inh: -1
